This is an account of results in the supplement of paper PMC11417369.

Over roughly 25,000 sequences, “ln(normalized median fluorescence intensity)” has its median near 9.7; the highest 2% begin near 11. What follows is part of a selection rich in the highest values, with near analogues and random picks from the rest.

For this experiment, the system named is PfAP2-HC AP2 domain (GST-tagged). The experiment can be described thus: gcPBM binding intensity (ln(normalized median fluorescence intensity)); higher = stronger DNA binding. Put shortly: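 Binding intensity is the highest Masliner-normalised natural-log median intensity over replicate spots in either probe orientation. To obtain it, GST-tagged P. falciparum DNA-binding domains made in E. coli were incubated for 1 h on an Agilent 4 × 180k array of primer-extended double-stranded 36-bp intergenic genomic probes plus negative controls. Detection used Alexa488 anti-GST antibody with scanning at 488 nm.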
For the sequence “GGCAACATTTGAAACACACACACATACAAACAAACA [CACACA_site3307]”, the “gcPBM binding intensity (ln)” value is 10.3.

On to “ATATATATATTCCACACACACACAAAAAAAAAAAAA [CACACA_site3648]”, for which the “gcPBM binding intensity (ln)” value was determined as 10.6.

In the case of “TTTTTTTCTTTTCAAACACACAATTGGTATATATTA [CACACA_site3320]”, the “gcPBM binding intensity (ln)” value is 9.81.

Consider “ATTATTTAAAAAAAATGTACATAATAAATATGAACG [XGTACX_site4010]”, for which the “gcPBM binding intensity (ln)” value was found to be 9.58.

For “CAAAAAAAATAAAACACACACACAAAAAAATAAAAA [CACACA_site466]”, the “gcPBM binding intensity (ln)” value worked out at 10.7.

As to “CATACATAGAAACACACACACACACCCACCCACAAA [CACACA_site494]”, the “gcPBM binding intensity (ln)” value came to 10.6.

“TATATATATATATATTGTACATAATGTATATATGTT [XGTACX_site3448]”: the “gcPBM binding intensity (ln)” value was found to be 9.74.

For “TGGTAATACCCATACACACACACATACCCATATATA [CACACA_site5509]”, the “gcPBM binding intensity (ln)” value stood at 10.3.

As to “TAATAAATCAAATGCACACACACAAAAAAAAAAAAA [CACACA_site161]”, the “gcPBM binding intensity (ln)” value was found to be 10.3.

As for “TCATTTTATTTTTTCACACACACATCTATATTTATA [CACACA_site7547]”, the “gcPBM binding intensity (ln)” value was 10.2.

For the sequence “GTCATATATAATTGTTGTACATTTTTATAATTATGT [XGTACX_site8091]”, the “gcPBM binding intensity (ln)” value amounted to 9.83.

Turning to “TTTTTTTTTTGATGTTGTACATATATACTATATAAT [XGTACX_site1332]”, the “gcPBM binding intensity (ln)” value was found to be 9.65.

With “AATACACGCAGACACACACACACACGCACATATATA [CACACA_site6447]”, the “gcPBM binding intensity (ln)” value worked out at 10.8.

On to “TAGTAAAAGATATACACACACCAAAAAATATAATTA [CACACA_site7142]”, for which the “gcPBM binding intensity (ln)” value amounted to 10.5.

As to “TTTTTTTTTGAATACAGTACACAAGTGTTAAGTTTA [XGTACX_site7069]”, the “gcPBM binding intensity (ln)” value is 9.36.

Regarding “TATAAAACAAATATATGTACATATCATAGTATAATA [XGTACX_site2965]”, the “gcPBM binding intensity (ln)” value stood at 9.75.

Regarding “CATTATAAGAGACACACACACATATATAAATATGTA [CACACA_site6621]”, the “gcPBM binding intensity (ln)” value amounted to 10.9.

As to “TATCCATATTTGTTCACACACACACCGATTTATATA [CACACA_site5888]”, the “gcPBM binding intensity (ln)” value came to 10.2.

For the sequence “ATTTATTTATATTTAGTGCAATACTATTTTTAAATA [GTGCAC_site9886]”, the “gcPBM binding intensity (ln)” value was 9.48.

With “CACACGCACGAACACACACACACACGCATATAAATA [CACACA_site6302]”, the “gcPBM binding intensity (ln)” value is 10.9.

“CACAGATAAATTAACACACACACACCGATATATATA [CACACA_site6049]”: the “gcPBM binding intensity (ln)” value was 10.5.

On to “ATTTATTTTTTACATTGTACATATTTATTCCTTTTA [XGTACX_site8028]”, for which the “gcPBM binding intensity (ln)” value turned out to be 9.95.

Consider “TTTATTTATATAATTACACACATATATACACAAATG [CACACA_site8903]”, for which the “gcPBM binding intensity (ln)” value came out at 9.79.

For “AATAAAAAAAAAAAAAAAAAAAAAAAGACACTAAAA [CACACA_negctrl_site1075]”, the “gcPBM binding intensity (ln)” value was determined as 9.53.

Turning to “AAAAAAAAAAAAAACACACACACAAAAAAAAATATA [CACACA_site1104]”, the “gcPBM binding intensity (ln)” value is 11.3.

On to “TATATGTTTGAATATACACACAACATATTTATATAT [CACACA_site7832]”, for which the “gcPBM binding intensity (ln)” value came out at 9.74.

“ATGAAAAAATTTATATGTACTTAAAATATAATCATA [XGTACX_site1228]”: the “gcPBM binding intensity (ln)” value was found to be 9.33.

In the case of “TACATATTTATATACACACACACACGGATATTTATA [CACACA_site7239]”, the “gcPBM binding intensity (ln)” value was determined as 11.

In the case of “TGGGAATAAAAACACACACACACACCGATATATATA [CACACA_site5875]”, the “gcPBM binding intensity (ln)” value worked out at 11.3.

For the sequence “AAGGACAACAAACAAACACACACAAAAAAAAAATAA [CACACA_site9263]”, the “gcPBM binding intensity (ln)” value stood at 10.2.

Take “ATTAATATATTTACCACACACCCATTTCGATTTTAT [CACACA_site3605]”: the “gcPBM binding intensity (ln)” value was found to be 10.3.

For “CACGCACGCAGACACACACACACACGCACATATATA [CACACA_site6303]”, the “gcPBM binding intensity (ln)” value was determined as 10.6.

Regarding “CACCCATAGAAACACACACACGCATAAAAAAAAAAA [CACACA_site1513]”, the “gcPBM binding intensity (ln)” value is 10.7.

As for “AACACATACAAACACACACACAAAAAAAAAAAAAAA [CACACA_site393]”, the “gcPBM binding intensity (ln)” value stood at 10.4.

For the sequence “AAAAAAATTAAACACACACACACATATATATATATA [CACACA_site4718]”, the “gcPBM binding intensity (ln)” value came out at 11.5.

For “TAAGAAAAATATATATGTACACATATATATATATAT [XGTACX_site8542]”, the “gcPBM binding intensity (ln)” value amounted to 9.61.

On to “AAAAATCAATTAGAAGAACACACGTAAATTTTTTTT [CACACA_site2396]”, for which the “gcPBM binding intensity (ln)” value turned out to be 9.76.

Turning to AATTTCAAATTGTATGTGCACATGTAGAAGTACTTT, the “gcPBM binding intensity (ln)” value was 9.85.

With “TTCCACATTTTACAGACACACACAATTTATATTACG [CACACA_site8572]”, the “gcPBM binding intensity (ln)” value is 10.1.

“TGAAATACGAATTATTGTACTTATGTGTAAGATGGC [XGTACX_site4472]”: the “gcPBM binding intensity (ln)” value turned out to be 9.71.

As for “AACAAAAAAACAAACACACACACACCCATATATATA [CACACA_site3652]”, the “gcPBM binding intensity (ln)” value stood at 10.6.

For “ATACAACAGATATATACACACATATAACAATAATAA [CACACA_site7560]”, the “gcPBM binding intensity (ln)” value is 10.

On to “AAATGAATAAAATTTATTTATAAAAGAAAAATCACA [GTGCAC_negctrl_site225]”, for which the “gcPBM binding intensity (ln)” value came out at 9.57.

On to “TCAAAAATAAAGATCACACATATATATATATATATA [CACACA_site4381]”, for which the “gcPBM binding intensity (ln)” value was found to be 9.73.

As to “GCACTAAAAAAATAAACACACAGATTTATATAATAT [CACACA_site1381]”, the “gcPBM binding intensity (ln)” value was 9.79.

With “AATATTTTGAACAACAGTACTCTTTCTTTCTTTCTT [XGTACX_site7212]”, the “gcPBM binding intensity (ln)” value is 9.51.

On to “AACAGACAAAGACACACACACATACATACATACATA [CACACA_site6351]”, for which the “gcPBM binding intensity (ln)” value turned out to be 10.4.

As to “TATAGACAAACACATACATGCATACATACATACATA [TGCATGCA_site273]”, the “gcPBM binding intensity (ln)” value was 9.75.

Turning to “AATATTAAAAACAAAACACACAAAAAAAAATAAACT [CACACA_site6470]”, the “gcPBM binding intensity (ln)” value was found to be 10.2.

Consider “ATATAATATACTTATTGTACTTATTTAAAATACTAA [XGTACX_site4266]”, for which the “gcPBM binding intensity (ln)” value came out at 9.58.

For the sequence “TATAATAAAATATGTACACACATACAGACATATATA [CACACA_site6693]”, the “gcPBM binding intensity (ln)” value came out at 9.99.

As for “AAAAAAAACAGACACACACACATAAATATATATAAA [CACACA_site148]”, the “gcPBM binding intensity (ln)” value was found to be 10.4.

In the case of “GAAATAGAGAAACACACACACATATATTTATGTATT [CACACA_site3967]”, the “gcPBM binding intensity (ln)” value was 10.4.

Take “AAAATCACAAAACACACACACACAAAAAAAAAAAAA [CACACA_site1443]”: the “gcPBM binding intensity (ln)” value stood at 10.5.

In the case of “AAAAATAAATAAGACACACACAAAAAAAAAAAAAAA [CACACA_site1432]”, the “gcPBM binding intensity (ln)” value came out at 9.87.

For “GATGAATAAATCAAAGCACACATACACCCACATATA [CACACA_site7986]”, the “gcPBM binding intensity (ln)” value was found to be 11.2.

Consider “CAGGCACTAATAAACACACACATATAAATATAAATA [CACACA_site6320]”, for which the “gcPBM binding intensity (ln)” value turned out to be 10.1.
